Growth data for eight compounds are collected here from PubChem BioAssay (NCI).

Assay in all cases: NCI-60 one-dose screen, 48 h (100 = growth as untreated, 0 = no growth, -100 = all killed)
Holding throughout (details): 10 µM unless noted

The test system of assay [1] is NCI-H23 lung.
Assay [2] has as its system NCI-H226 lung.
In assay [3] the test system is NCI-H322M lung.
The test system of assay [4] is HOP-62 NSCLC.
Assay [5] deals with NCI-H460 lung.
The test system of assay [6] is NCI-H522 lung.
Assay [7] concerns A549/ATCC NSCLC.
In assay [8] the test system is 786-0 renal.
In assay [9] the test system is COLO 205 colon.
Assay [10] relates to DU-145 prostate.
The subject of assay [11] is K-562 leukemia.
Assay [12] relates to MALME-3M melanoma.
The subject of assay [13] is MDA-MB-231 breast.
Assay [14] relates to RXF 393 renal.
Assay [15] relates to SF-268 CNS.
The subject of assay [16] is SF-295 CNS.
Assay [17] has as its system SF-539 CNS.
Assay [18] concerns UACC-257 melanoma.
For assay [19], the system named is M14 melanoma.
In assay [20] the test system is HCT-15 colon.

Compounds without any hit were thinned out: in the full panel of roughly 83,000, 20% have a hit.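 Activity criterion: percent growth below 10, measured after cells in 96-well plates were exposed to a single compound concentration for 48 hours.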 Values without a mark were called inactive. Active and inactive are the calls of the source.

On to `Cc1cc(=O)n2n1-c1ccc(Cl)cc1NC(=O)C2`, for which the growth was 109% in assay [1]; 93.9% in assay [2]; 85.6% in [3]; 104% in [4]; 112% in assay [5]; 96.2% in assay [6]. Besides, the growth in assay [7] is 100%; in [8], 108%; in assay [9], 115%; in assay [10] it was 111%; in assay [11] it was 104%; in assay [12], 103%. Further, the growth is 122% in [13]; 104% in assay [14]; 109% in assay [15]; 98.2% in [16]; 99% in [17]; 89% in [18]. Moreover, the growth in assay [19] was 115%; in assay [20], 101%.

As to `COc1ccc(-c2cc(Cc3cccs3)c(=O)n(Cn3ccc4ccccc43)n2)cc1`, the growth in assay [1] is 105%; in assay [2], 104%; in assay [3], 110%; in assay [4], 105%; in assay [5], 115%; in assay [6], 95.5%. Moreover, the growth in assay [7] is 104%; in assay [8] it was 110%; in assay [9] it was 110%; in [10], 110%; in assay [11], 105%; in [12], 106%. Moreover, the growth in assay [13] was 100%; in assay [14], 116%; in [15], 110%; in assay [16], 101%; in assay [17] it was 101%; in assay [18] it was 103%. Moreover, the growth was 106% in assay [19] and 98.4% in assay [20].

`O=C1NCN(c2ccccc2)C12CCN(CCCC(c1ccc(F)cc1)c1ccc(F)cc1)CC2`: the growth is 72.9% in assay [1]; 94.1% in assay [2]; 60.4% in [3]; 82.9% in [4]; 37.3% in assay [5]; 61.2% in assay [6]. Besides, the growth is 57.8% in [7]; 49.2% in assay [8]; 27.1% in assay [9]; 76% in assay [10]; 6.41% (active) in assay [11]; 39.9% in [12]. For the same compound, the growth was 78% in assay [13]; 39.9% in assay [14]; 71.4% in assay [15]; 17.1% in assay [16]; 50.9% in assay [17]; -15.8% (active) in [18]. In addition, the values for the growth in [19] and in assay [20] were 9.99% (active) and 49.6%, respectively.

As for `COc1cc(C2C=C(c3ccc(C)cc3)Nc3nc(SC)[nH]c(=O)c32)ccc1Oc1ccnc2cc(Cl)ccc12` (stereo not given), the growth in assay [1] is 80.7%; in [2], 79.7%; in assay [3], 84%; in assay [4], 113%; in [5] it was 70.2%; in assay [6], 75%. Besides, the growth is 63.1% in [7]; 85.1% in assay [8]; 101% in assay [9]; 64.5% in [10]; 75.6% in assay [11]; 80.1% in [12]. Moreover, the growth was 73.6% in assay [13]; 83.4% in [14]; 59.6% in [15]; 70.1% in assay [16]; 100% in [17]; 62.7% in [18]. Further, the growth is 85.1% in assay [19] and 64% in [20].

Take `O=C(CCc1nnc(Cn2cncn2)o1)c1nc2ccccc2[nH]1`: the growth in assay [1] is 102%; in [2], 101%; in [3], 115%; in [4], 103%; in [5], 108%; in assay [6], 95.5%. The growth was 105% in assay [7]; 104% in assay [8]; 124% in assay [9]; 109% in assay [10]; 104% in assay [11]; 92% in assay [12]. The growth was 98.7% in [13]; 121% in assay [14]; 105% in assay [15]; 103% in assay [16]; 103% in assay [17]; 112% in [18]. The growth was 111% in assay [19] and 102% in assay [20].

In the case of `Cc1ccsc1/C=C/C1=NCCCN1C`, the growth in assay [1] was 97%; in [2], 100%; in assay [3] it was 102%; in [4], 100%; in assay [5], 116%; in assay [6], 91%. Further, the growth in assay [7] was 99.7%; in [8] it was 92.5%; in [9], 101%; in assay [10], 112%; in assay [11], 101%; in assay [12], 97%. The growth in assay [13] was 99.3%; in assay [14], 113%; in [15] it was 111%; in assay [16], 95.6%; in [17] it was 119%; in assay [18], 110%. For the same compound, the growth is 100% in [19] and 109% in assay [20].

With `CCOc1cc(-c2ccc[nH]2)[nH]c1/C=C1\N=C(C)C(C(=O)OC)=C1C`, the growth in assay [1] was -59.4% (active); in assay [2], -61.9% (active); in assay [3] it was -61.8% (active); in [4] it was -58% (active); in assay [5], -79.4% (active); in assay [6], -50.1% (active). Besides, the growth in assay [7] was -47.1% (active); in assay [8], -50.2% (active); in assay [9], -78.6% (active); in assay [10], -65.5% (active); in assay [11] it was -55.4% (active); in assay [12] it was -61.1% (active). Further, the growth was -62.6% (active) in assay [13]; -72.5% (active) in [14]; -55.7% (active) in assay [15]; -69.8% (active) in assay [16]; -66.7% (active) in assay [17]; -56.7% (active) in assay [18]. Besides, the growth in assay [19] was -59.9% (active); in assay [20] it was -27% (active).

As to `CC1=C(C(=O)Nc2ccccc2)C(c2ccc3c(c2)OCCO3)NC(=O)N1` (stereo not given), the growth is 101% in [1]; 102% in assay [2]; 107% in assay [3]; 104% in [4]; 107% in [5]; 104% in assay [6]. Also, the growth is 98.8% in [7]; 100% in assay [8]; 105% in assay [9]; 114% in assay [10]; 98.5% in [11]; 96.9% in assay [12]. Besides, the growth is 118% in assay [13]; 116% in [14]; 100% in assay [15]; 114% in assay [16]; 100% in assay [17]; 102% in [18]. Further, the figures for the growth in assay [19] and in assay [20] were 103% and 106%, respectively.
